The full ranking holds about 33,000 sequences; the median of “E-score (-0.5 to 0.5)” is about -0.054, and the highest 2% start at about 0.35. The full list was thinned out, with the highest values kept by preference.

This assay concerns the target T1, Stb5 (UniProt P38699).
T1 sequence: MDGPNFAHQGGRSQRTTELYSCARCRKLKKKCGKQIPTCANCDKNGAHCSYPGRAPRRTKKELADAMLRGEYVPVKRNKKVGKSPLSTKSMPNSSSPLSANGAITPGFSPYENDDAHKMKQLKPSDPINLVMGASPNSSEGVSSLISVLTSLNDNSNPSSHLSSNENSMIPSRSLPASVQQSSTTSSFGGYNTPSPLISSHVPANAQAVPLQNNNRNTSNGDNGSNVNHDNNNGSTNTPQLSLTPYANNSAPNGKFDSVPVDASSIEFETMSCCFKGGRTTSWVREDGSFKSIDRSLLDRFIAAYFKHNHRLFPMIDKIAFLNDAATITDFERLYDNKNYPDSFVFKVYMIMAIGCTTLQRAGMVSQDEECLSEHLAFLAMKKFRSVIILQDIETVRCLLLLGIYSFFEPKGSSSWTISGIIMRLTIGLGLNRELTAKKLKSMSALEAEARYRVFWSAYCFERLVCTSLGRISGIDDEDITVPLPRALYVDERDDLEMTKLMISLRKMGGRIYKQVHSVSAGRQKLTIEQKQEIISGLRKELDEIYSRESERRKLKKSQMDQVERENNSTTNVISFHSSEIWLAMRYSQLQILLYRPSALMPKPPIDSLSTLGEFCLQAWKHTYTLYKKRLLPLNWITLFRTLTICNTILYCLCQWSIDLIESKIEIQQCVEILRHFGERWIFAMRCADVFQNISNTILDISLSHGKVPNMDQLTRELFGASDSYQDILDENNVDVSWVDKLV
The experiment in a line: PBM E-score (8-mer binding enrichment) (E-score (-0.5 to 0.5)); higher = stronger / more preferred TF binding. The settings on record: protein concentration: 200 nM; construct: GST-full length. The essentials: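 GST-tagged yeast TFs (full-length or DNA-binding domain) were made by PURExpress in vitro transcription/translation and applied at about 100-200 nM to universal all-10-mer Agilent arrays. The arrays were made double-stranded by primer extension, on fresh or once-stripped slides. Bound protein was detected with fluorescent anti-GST, and scans were normalised with masliner. Each ungapped eight-base word, pooled with its reverse complement, received an E-score (modified Wilcoxon-Mann-Whitney statistic) from the Universal PBM Analysis Suite.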
For GGCGGAAA, the “PBM E-score” value is 0.227.

In the case of CCACCGCG, the “PBM E-score” value was 0.3.

Regarding CGGTGACA, the “PBM E-score” value is 0.42.

For the sequence CTCCGCCC, the “PBM E-score” value worked out at 0.397.

GCCGCCCA: the “PBM E-score” value was 0.19.

Take AACCCCGG: the “PBM E-score” value worked out at 0.453.

As for CCCGCCGG, the “PBM E-score” value was determined as 0.39.

Consider AAGAACCG, for which the “PBM E-score” value is 0.262.

CTGCCCGC: the “PBM E-score” value was determined as 0.06.

Take CACCGTCG: the “PBM E-score” value came to 0.373.

Turning to AAGAATAA, the “PBM E-score” value was 0.0987.

With GCCCCTAC, the “PBM E-score” value was 0.076.

Turning to ACACACCC, the “PBM E-score” value was found to be 0.0669.

Take ACGCCGGA: the “PBM E-score” value came out at 0.343.

Regarding ACCCATCG, the “PBM E-score” value turned out to be 0.1.

Regarding CGAGACTA, the “PBM E-score” value is -0.0587.

Regarding AAAGTATG, the “PBM E-score” value turned out to be -0.172.

As for GGTTGTCA, the “PBM E-score” value was -0.0232.

For CGGGCCGC, the “PBM E-score” value was 0.195.

Regarding AAATGTTC, the “PBM E-score” value was -0.138.

AGAACTAA: the “PBM E-score” value is 0.0894.

On to CGCGGTAG, for which the “PBM E-score” value worked out at 0.249.

Consider ACGGCGAC, for which the “PBM E-score” value amounted to 0.264.

As for ACGGCACA, the “PBM E-score” value is 0.0761.

For CTGGGAGA, the “PBM E-score” value is -0.253.

On to CGCCTTAA, for which the “PBM E-score” value was 0.0389.

On to CCCTGGAG, for which the “PBM E-score” value worked out at -0.234.

As for CGTGAGGC, the “PBM E-score” value turned out to be -0.133.

Take CATAGAGG: the “PBM E-score” value was -0.173.

Consider CAGACCGC, for which the “PBM E-score” value was 0.272.

For the sequence ATTATCCG, the “PBM E-score” value stood at 0.359.

With AGACTTGG, the “PBM E-score” value was found to be -0.17.

Regarding AGCGCAGA, the “PBM E-score” value was -0.0263.

Consider TGTGTTAA, for which the “PBM E-score” value is -0.145.

For AGGCATCA, the “PBM E-score” value is -0.202.

As for CGCAATAC, the “PBM E-score” value was -0.0062.

As to CCCTCAAC, the “PBM E-score” value stood at -0.125.

For CGGCGGGC, the “PBM E-score” value stood at 0.361.

In the case of ACCCCCGC, the “PBM E-score” value was found to be 0.398.

Take CGGGCATA: the “PBM E-score” value was 0.419.

With ACCTTAAT, the “PBM E-score” value is 0.0412.

TGGCTTAA: the “PBM E-score” value is -0.044.

Take CAAGGCTG: the “PBM E-score” value is -0.26.

As to GACCGAAC, the “PBM E-score” value is 0.145.

As for AACCACCA, the “PBM E-score” value was -0.124.

For the sequence GACCGGGC, the “PBM E-score” value is 0.211.

On to TAGAAAAA, for which the “PBM E-score” value was determined as -0.116.

With CATACTGG, the “PBM E-score” value was -0.062.

In the case of AAGGCCGA, the “PBM E-score” value is 0.46.

Take CCCATGAA: the “PBM E-score” value is -0.0849.

For AACTGCGT, the “PBM E-score” value is -0.00018.

Take AACCCGCA: the “PBM E-score” value is 0.229.

With CCCCGACA, the “PBM E-score” value stood at 0.412.

For TCCCACAA, the “PBM E-score” value came out at 0.0012.

As for ATACCGCC, the “PBM E-score” value is 0.434.

For CCCCGGTC, the “PBM E-score” value turned out to be 0.369.

With TACTTTGA, the “PBM E-score” value was -0.207.

In the case of CTCGCCGA, the “PBM E-score” value came to -0.0352.

With GAGCGGTA, the “PBM E-score” value was 0.316.

ATCACCTG: the “PBM E-score” value was found to be 0.0314.

As for ACCGCTAC, the “PBM E-score” value was 0.395.

As to GAACCATC, the “PBM E-score” value was -0.135.

Take GACCGACA: the “PBM E-score” value was 0.341.

Consider AACCTTGC, for which the “PBM E-score” value was -0.0575.

AACGCCGC: the “PBM E-score” value was found to be 0.448.

As for GCGCCGCA, the “PBM E-score” value was 0.268.

With AAGACTAG, the “PBM E-score” value was -0.389.

With CGGAATTC, the “PBM E-score” value is 0.0284.

Consider GACCGCTC, for which the “PBM E-score” value was 0.267.

For the sequence AGCAACCA, the “PBM E-score” value is -0.068.

As to CGGGGATA, the “PBM E-score” value is 0.478.

For the sequence CAGCTCCG, the “PBM E-score” value was 0.136.

Turning to AGTACCGA, the “PBM E-score” value amounted to 0.439.

In the case of AACCGCAC, the “PBM E-score” value is 0.00707.

With ATGGCTTA, the “PBM E-score” value is -0.119.

As to AGACCGCG, the “PBM E-score” value amounted to 0.297.

As for ACGGCGAG, the “PBM E-score” value was 0.043.

Regarding GTACCAAC, the “PBM E-score” value is -0.00359.

Regarding CCTTGACA, the “PBM E-score” value is -0.071.

With AACCTTCC, the “PBM E-score” value is -0.135.

Turning to GGACTTAA, the “PBM E-score” value was 0.373.

AGTACCCA: the “PBM E-score” value worked out at -0.101.

On to CAGCCCCG, for which the “PBM E-score” value is 0.267.

As to CCACCTAA, the “PBM E-score” value is -0.0966.

Take GCGCCGAC: the “PBM E-score” value was 0.28.

With ACTCCATG, the “PBM E-score” value was -0.0336.

The values above are taken from the supplement of paper PMC3334620.
